Data as given in PubChem BioAssay (NCATS).
Records with an inconclusive call do not appear. Calls of active or inactive are those of the source. Unless noted, the call rests on the fitted dose curve.

Columns and labels:
[1] = qHTS for Inhibitors of the Functional Ribonucleoprotein Complex (vRNP) of Lassa (LASV) Arenavirus: Viability assay - alamar blue signal for LASV Primary Screen (AID 1347083; calls by dose curve; tested in HEK293 reporter line; further: nearly all actives have a fitted effect of over 80% in size; further: potency means the concentration at half of the fitted maximal effect)
[2] = qHTS for Inhibitors of the Functional Ribonucleoprotein Complex (vRNP) of Lymphocytic Choriomeningitis Arenaviruses (LCMV): Viability assay - alamar blue signal for LCMV Primary Screen (AID 1347085; calls by dose curve; tested in HEK293 reporter line; further: nearly all actives have a fitted effect of over 80% in size; further: potency means the concentration at half of the fitted maximal effect)
[3] = biological target: Nucleoprotein (Lymphocytic choriomeningitis virus (strain Armstrong)) (UniProt P09992); experiment: qHTS for Inhibitors of the Functional Ribonucleoprotein Complex (vRNP) of Lymphocytic Choriomeningitis Arenaviruses (LCMV): LCMV Primary Screen - GLuc reporter signal (AID 1347086); further: nearly all actives have a fitted effect of over 70% in size; further: potency means the concentration at half of the fitted maximal effect; on activity change, negative = inhibition: on the % scale 0 is the no-effect control and ±100 the full control effect
Nucleoprotein (Lymphocytic choriomeningitis virus (strain Armstrong)), sequence (P09992 whole entry, looked up): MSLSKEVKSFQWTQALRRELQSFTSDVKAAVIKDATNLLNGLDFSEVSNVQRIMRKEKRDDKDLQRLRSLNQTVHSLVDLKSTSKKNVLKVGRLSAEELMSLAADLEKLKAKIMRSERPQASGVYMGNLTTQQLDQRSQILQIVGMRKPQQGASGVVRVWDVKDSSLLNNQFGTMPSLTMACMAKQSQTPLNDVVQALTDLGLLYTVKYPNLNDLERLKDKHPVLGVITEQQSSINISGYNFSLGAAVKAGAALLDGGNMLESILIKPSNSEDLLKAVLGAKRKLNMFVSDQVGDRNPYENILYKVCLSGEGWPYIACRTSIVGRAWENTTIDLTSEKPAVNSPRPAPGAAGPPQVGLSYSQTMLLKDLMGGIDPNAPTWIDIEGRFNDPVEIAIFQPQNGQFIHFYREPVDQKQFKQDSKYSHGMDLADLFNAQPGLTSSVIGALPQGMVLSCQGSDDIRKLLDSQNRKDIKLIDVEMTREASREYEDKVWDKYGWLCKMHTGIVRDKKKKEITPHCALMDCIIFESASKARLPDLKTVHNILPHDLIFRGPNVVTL

[4] = Confirmatory qHTS for VERO E6 Cytotoxicity Assay: Counterscreen for SARS-CoV-2 CPE Assay (AID 1508605); further: on the % scale 0 is the no-effect control and ±100 the full control effect; nearly all actives have a fitted effect of over 60% in size
[5] = Confirmatory qHTS for activators (rescue) of SARS-CoV-2 Cytopathic Effect (CPE) (AID 1508606); further: potency means the concentration at half of the fitted maximal effect; nearly all actives have a fitted effect of over 70% in size
[6] = Cytotoxicity counterscreen for inhibitors of SARS-CoV-2 cell entry (AID 1645845); further: nearly all actives have a fitted effect of over 50% in size; further: potency means the concentration at half of the fitted maximal effect
Summary of the method: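 Expi293F/hACE2 cells seeded overnight; cpd pin-transferred in DMSO, 1 h preincubation, + media, 48 h 37 C 5% CO2; ATPLite 1step luminescence; normalized to cells and no cells.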

[7] = Primary qHTS to identify inhibitors of SARS-CoV-2 cell entry (AID 1645846); details: activity change, negative = inhibition: at 57.1 µM (top of the series) unless noted; further: nearly all actives have a fitted effect of over 45% in size; further: potency means the concentration at half of the fitted maximal effect
Summary of the method: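 HEK293 cells stably expressing human ACE2, pre-treated 1 h with compound, then infected with MLV particles pseudotyped with Wuhan-Hu-1 spike (C-terminal 19-aa truncation). Luciferase luminescence after 48 h at 37 °C, normalised to spike PP and bald PP.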

[8] = Confirmatory qHTS to identify inhibitors of SARS-CoV-2 cell entry (AID 1645844); further: potency means the concentration at half of the fitted maximal effect; nearly all actives have a fitted effect of over 45% in size
Summary of the method: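 HEK293-ACE2 cells (Expi293F stably expressing human ACE2) were pretreated with compounds for 1 hr at 37C, then infected with MLV-based particles carrying Wuhan-Hu-1 spike (C-terminal 19-aa truncation). Luciferase luminescence read after 48 hr; normalized to spike PP (100%) and bald PP (0%).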

[9] = VSVG counterscreen qHTS to identify inhibitors of SARS-CoV-2 cell entry (AID 1645847); further: potency means the concentration at half of the fitted maximal effect; nearly all actives have a fitted effect of over 65% in size
Summary of the method: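 HEK293-ACE2 cells (Expi293F, human ACE2) pretreated 1 h with compound, then infected with MLV-based VSV-G pseudotyped particles for 48 h at 37 C; luciferase luminescence normalized to VSV-G PP and bald PP wells.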

[10] = qHTS profiling of the MIPE4 collection as inhibitors of Plasmodium falciparum (3D7) proliferation (AID 743344; call rule not given here;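 further: scaled between DMSO vehicle wells and 0.29 µM artemisinin as full inhibition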); details: P. falciparum 3D7 in erythrocytes, SYBR Green DNA fluorescence, 72 h; at 28.5 µM (top of the series) unless noted
Summary of the method: (§1)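 Erythrocytes infected with P. falciparum (0.3% parasitemia, 2.5% hematocrit) incubated with compounds 72 h at 37 C, 5% CO2. Lysis with saponin/Triton buffer containing SYBR Green I, overnight at room temperature in the dark; DNA fluorescence (485/535 nm) normalised to 0.29 uM artemisinin and DMSO.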

[11] = qHTS profiling of the MIPE4 collection as inhibitors of Plasmodium falciparum (DD2) proliferation (AID 743345; call rule not given here); details: P. falciparum Dd2 in erythrocytes, SYBR Green DNA, 72 h; at 28.5 µM (top of the series) unless noted
Summary of the method: as §1

[12] = qHTS profiling of the MIPE4 collection as inhibitors of Plasmodium falciparum (HB3) proliferation (AID 743347; call rule not given here;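 further: plate controls were DMSO vehicle wells for no effect and artemisinin wells for full effect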); details: P. falciparum HB3 in erythrocytes, SYBR Green DNA, 72 h; at 28.5 µM (top of the series) unless noted
Summary of the method: as §1

C#C[C@]1(O)CC[C@H]2[C@H]3CCc4cc(OC)ccc4[C@H]3CC[C@@]21C
Potency [1]: 13700 nM (active) | Potency [2]: 24300 nM (active) | Potency [3]: 27300 nM (active)

Cn1cc(C=CC(=O)c2cccc(F)c2)cc1C=CC(=O)NO
Potency [1]: 17200 nM (active) | Potency [2]: 17200 nM (active) | Potency [3]: 13700 nM (active)

N#Cc1c(C2CCNCC2)cc(-c2c(O)cccc2OCC2CC2)nc1N
Potency [1]: 19300 nM (active) | Potency [2]: 8630 nM (active) | Potency [3]: 5440 nM (active) | Potency [4]: inactive | Potency [5]: 11200 nM (active) | Potency [6]: 7940 nM (active)

Cc1nc(NC(=O)N2CCC[C@@H]2C(N)=O)sc1-c1ccnc(C(C)(C)C(F)(F)F)c1
Potency [1]: 10900 nM (active) | Potency [2]: inactive | Potency [3]: inactive

CCOc1cc2ncc(C#N)c(Nc3ccc(OCc4ccccn4)c(Cl)c3)c2cc1NC(=O)C=CCN(C)C
Potency [1]: 1370 nM (active) | Potency [2]: 769 nM (active) | Potency [3]: 1530 nM (active)

CCCCCCOC(=O)N=C(N)c1ccc(NCc2nc3cc(C(=O)N(CCC(=O)OCC)c4ccccn4)ccc3n2C)cc1
Potency [1]: inactive | Potency [2]: inactive | Potency [3]: inactive

CC(=O)ON=C1C(c2c(O)[nH]c3cc(Br)ccc23)=Nc2ccccc21
Potency [1]: 1930 nM (active) | Potency [2]: inactive | Potency [3]: inactive

O=C(O)Cn1nnc(-c2cc(N3CCC(Oc4cc(F)ccc4Br)CC3)no2)n1
Potency [1]: 1530 nM (active) | Potency [2]: 1720 nM (active) | Potency [3]: 2730 nM (active) | activity change, negative = inhibition [7]: -56.8%

CN[C@H]1CCc2cc(OC)c(OC)c(OC)c2-c2ccc(OC)c(=O)cc21
Potency [1]: inactive | Potency [2]: 5.4 nM (active) | Potency [3]: 17.2 nM (active) | Potency [8]: 38.3 nM (active) | Potency [6]: inactive | activity change, negative = inhibition [7]: -76.7% | Potency [9]: 171 nM (active)

NC(=O)c1cccc(-c2cc(Nc3ccc(OC(F)(F)F)cc3)ncn2)c1
Potency [1]: inactive | Potency [2]: inactive | Potency [3]: inactive | Potency [4]: inactive | Potency [6]: 22400 nM (active)

COc1cc([C@@H]2c3cc4c(cc3[C@H](O)[C@H]3COC(=O)[C@@H]23)OCO4)cc(OC)c1OC
parasite growth, % of DMSO control [10]: 52.9% | parasite growth remaining, % of DMSO control (lower = more inhibition) [11]: 78.3% | growth, % of control [12]: 44.9% | Potency [1]: 193 nM (active) | Potency [2]: 344 nM (active) | Potency [3]: 1090 nM (active) | Potency [9]: 1710 nM (active)

O=C(Cc1ccc(-c2ccc(OCCN3CCOCC3)cc2)cn1)NCc1ccccc1
Potency [1]: 48.5 nM (active) | Potency [2]: 54.4 nM (active) | Potency [3]: 137 nM (active) | Potency [9]: 171 nM (active)

Cn1cc(-c2cnn3c(N)c(Br)c([C@H]4CCCNC4)nc23)cn1
Potency [1]: 1220 nM (active) | Potency [2]: 1530 nM (active) | Potency [3]: 2730 nM (active)

COc1cc(OC)c(C=CS(=O)(=O)Cc2ccc(OC)c(NCC(=O)O)c2)c(OC)c1
Potency [1]: 217 nM (active) | Potency [2]: 273 nM (active) | Potency [3]: 611 nM (active)

CCC[C@H](Nc1nc(-c2ccc(NC(=O)NCC)c(OC)c2)ncc1C)c1cccnc1
Potency [1]: 38.5 nM (active) | Potency [2]: 48.5 nM (active) | Potency [3]: 109 nM (active) | activity change, negative = inhibition [7]: -93.9%

CO[C@H]1C[C@@H]2CC[C@@H](C)[C@@](O)(O2)C(=O)C(=O)N2CCCC[C@@H]2C(=O)O[C@H]([C@H](C)C[C@@H]2CC[C@H](OC(=O)C(C)(CO)CO)[C@H](OC)C2)CC(=O)[C@H](C)C=C(C)[C@@H](O)[C@@H](OC)C(=O)[C@H](C)C[C@H](C)C=CC=CC=C1C
Potency [1]: 12.2 nM (active) | Potency [2]: 27.3 nM (active) | Potency [3]: 15.3 nM (active)

CCC(C=C[C@@H]1OC(=O)C=C[C@H]1C)=C[C@H](C)CC=CC(C)=C[C@@H](C)C(=O)[C@@H](C)[C@H](O)[C@@H](C)CC(C)=CC(=O)O
Potency [1]: 114 nM (active) | Potency [2]: 144 nM (active) | Potency [3]: 203 nM (active)

COc1cc2cc(c1Cl)N(C)C(=O)CC(OC(=O)C(C)N(C)C(C)=O)C1(C)OC1C(C)C1CC(O)(NC(=O)O1)C(OC)C=CC=C(C)C2 (stereo not given)
Potency [1]: inactive | Potency [2]: inactive | Potency [3]: inactive

COc1cc(-c2nn(C3CCC(N4CCN(C(C)=O)CC4)CC3)c3ncnc(N)c23)ccc1NC(=O)c1cc2ccccc2n1C (stereo not given)
Potency [1]: 863 nM (active) | Potency [2]: 968 nM (active) | Potency [3]: 685 nM (active) | Potency [6]: inactive

CCOC(=O)N1CCN([N+]([O-])=NOc2ccc([N+](=O)[O-])cc2C#N)CC1
Potency [1]: 10900 nM (active) | Potency [2]: inactive | Potency [3]: inactive

COc1cc(N2CCC(C(N)=O)CC2)ccc1Nc1nc(N)c(Cl)c(Nc2ccccc2S(=O)(=O)C(C)C)n1
Potency [1]: 12200 nM (active) | Potency [2]: 1720 nM (active) | Potency [3]: 769 nM (active)

FC(F)(F)c1ccc(Nc2nc3ccc(Oc4ccnc(-c5ncc(C(F)(F)F)[nH]5)c4)cc3[nH]2)cc1
Potency [1]: 6110 nM (active) | Potency [2]: 1370 nM (active) | Potency [3]: 3850 nM (active) | Potency [6]: inactive | Potency [7]: 31600 nM (active)

NCC(=O)Nc1ccc(-n2nc(C(F)(F)F)cc2-c2ccc3c(ccc4ccccc43)c2)cc1
Potency [1]: 19300 nM (active) | Potency [2]: 10900 nM (active) | Potency [3]: 1720 nM (active) | Potency [8]: 15200 nM (active) | Potency [9]: 6070 nM (active)
